Reference: PubChem BioAssay (NCI)
Compounds without any hit were thinned out: in the full panel of roughly 79,000, 15% have a hit. No stated cut-off is given here; in the data, active means growth inhibition above about 70%; inactive means the rest.

Key:
[1] = NCI Yeast Anticancer Drug Screen. Data for the rad50 strain (AID 155);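 further: 0% = growth of vehicle-only cultures of the same strain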; settings: S. cerevisiae rad50 strain growth inhibition; at 50.0 µM; hits give high values
In short: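 Readout: growth inhibition relative to vehicle-treated cultures. Compound exposure was carried out in a genetically defined yeast strain deficient in DNA damage repair.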

[2] = NCI Yeast Anticancer Drug Screen. Data for the mec2-1 strain (AID 157); settings: S. cerevisiae mec2-1 strain, at 50.0 µM, hits give high values
In short: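 Cells of the genetically defined mec2-1 yeast strain are incubated with test compound. Inhibition of growth is calculated against vehicle-treated controls.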

[3] = NCI Yeast Anticancer Drug Screen. Data for the sgs1 mgt1 strain (AID 161);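 further: 0% = growth of cultures given vehicle only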; settings: S. cerevisiae sgs1 mgt1 strain, at 50.0 µM, hits give high values
In short: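 Read-out: growth inhibition vs vehicle controls. Cells: mutant yeast strain deficient in DNA damage repair.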

[4] = NCI Yeast Anticancer Drug Screen. Data for the cln2 rad14 strain (AID 165);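 further: 0% = growth equal to vehicle treated cultures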; settings: S. cerevisiae cln2 rad14 strain, at 50.0 µM, hits give high values
In short: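 The screen exposed genetically defined yeast (cln2 rad14) to test compounds and scored growth inhibition relative to vehicle-treated controls.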

[5] = NCI Yeast Anticancer Drug Screen. Data for the bub3 strain (AID 167); settings: S. cerevisiae bub3 mutant strain, at 50.0 µM, hits give high values
In short: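 Readout: yeast growth inhibition, expressed relative to vehicle-only wells. The test organism is a mutant strain from a panel with lesions in DNA repair or checkpoint genes.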

[6] = NCI Yeast Anticancer Drug Screen. Data for the mlh1 rad18 strain (AID 175); settings: S. cerevisiae mlh1 rad18 strain growth inhibition; at 50.0 µM; hits give high values
In short: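 Compound-treated yeast growth, normalised to vehicle controls. Strain bears defined DNA repair mutations.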

Measured: growth inhibition

Nc1nc(N)c2c(n1)NCN(OCOc1ccc(Cl)cc1)C2
inactive: [1] -5.05% | [2] -6% | [3] -4.7% | [4] -21.8% | [5] 7.75% | [6] 1.55%

Cc1cc(C)[n+](C)c2cc3ccccc3cc12
inactive: [1] 26.4% | [2] -20.2% | [3] 20.9% | [4] 44.2% | [5] -8.55% | [6] -28.5%

CC(O)CN1CCCC1 (stereo unspecified)
inactive: [1] 5.75% | [2] -21.9% | [3] -4% | [4] 6.2% | [5] 0.6% | [6] 9.35%

COc1ccc(CCNCCCC2c3ccccc3-c3ccccc32)cc1OC
inactive: [1] 28.8% | [2] -3.4% | [3] 6.55% | [4] 12.5% | [5] -19.1% | [6] -34.1%

O=c1[nH]c(-c2ccccc2)c([N+](=O)[O-])c(=O)[nH]1
inactive: [1] 10.7% | [2] -6.25% | [3] -7.65% | [4] -60.2% | [5] 5.95% | [6] 13.6%

O=C(O)c1sccc1-c1cccc2ccccc12
inactive: [1] 0.5% | [2] 18.6% | [3] 10.9% | [4] -13.3% | [5] -15.6% | [6] -11.8%

Clc1ccc2ncccc2c1
inactive: [1] 29.8% | [2] 18% | [3] 7.7% | [4] -24.1% | [5] 7.95% | [6] 17%

CC(=O)CC(SCCSCCSC(CC(C)=O)c1ccccc1)c1ccccc1 (stereo unspecified)
inactive: [1] 6.9% | [2] -3.65% | [3] 5.05% | [4] 17.1% | [5] 3.95% | [6] 14.7%

CN1CNC(=S)NC1
inactive: [1] 10.2% | [2] -7.85% | [3] 11% | [4] 17.6% | [5] 20.9% | [6] 15.2%

Cc1cnc(Cl)[nH]1 (tested in a mixture with another compound)
inactive: [1] 2.7% | [2] 1.55% | [3] 2.15% | [4] -47.5% | [5] 14.8% | [6] -5.5%

Nc1[nH]c(=O)ncc1-c1cccc(Cl)c1
inactive: [1] -6.45% | [2] -4.15% | [3] 11.6% | [4] -7.8% | [5] 5.2% | [6] 33.1%

COc1cc(-c2ccc([NH2+][B-](F)(F)F)c(OC)c2)ccc1[NH2+][B-](F)(F)F
inactive: [1] 21.7% | [2] -2.05% | [3] 37.3% | [4] 29.1% | [5] 9.1% | [6] 18.9%

O=C(Nc1ccc(F)cc1)Nc1ccc(F)cc1
inactive: [1] 3.4% | [2] -10.9% | [3] -3.25% | [4] -43.7% | [5] -32.9% | [6] -16.6%

COc1ccc(C(C#N)NNc2nc(C)cc(=O)[nH]2)cc1OC (stereo unspecified)
inactive: [1] -60.1% | [2] -47.5% | [3] -43.2% | [4] -19.6% | [5] -30.9% | [6] -47%

C=C(Cl)COc1ccc(-c2ccccc2)cc1
inactive: [1] 28.4% | [2] 6.9% | [3] 16.5% | [4] -2.7% | [5] -8.55% | [6] 1.2%

OCC(O)C(O)C(O)C(SCc1ccccc1)SCc1ccccc1 (stereo unspecified)
inactive: [1] 3.9% | [2] -7.85% | [3] -20.4% | [4] -4.8% | [5] -6.2% | [6] -12.6%

CCCCCCCCCCCCc1c2ccccc2cc2ccccc12
inactive: [1] 3.55% | [2] -3.8% | [3] -4.7% | [4] -11.4% | [5] 25.1% | [6] 9.5%

CCC1(CC)C(=O)N(C(=O)c2ccccc2)N(C(=O)c2ccc(Cl)cc2)C1=O
inactive: [1] 20.9% | [2] 18.7% | [3] 34.5% | [4] 32.5% | [5] 46.8% | [6] -79.8%

CCCCCCCCCCCCC(O)C(=O)O (stereo unspecified)
inactive: [1] 12.3% | [2] -17.9% | [3] 10.2% | [4] 12.8% | [5] 35.7% | [6] -39.7%

Nc1ncc(C(=O)O)c(N)n1
inactive: [1] 15.8% | [2] 4.6% | [3] 3.75% | [4] -19.2% | [5] -12.3% | [6] 33.6%

O=C(Nn1c(-c2ccccc2)nc2ccccc2c1=O)c1cccc([N+](=O)[O-])c1
inactive: [1] -27.8% | [2] -33.9% | [3] -14.2% | [4] 5.5% | [5] 23.8% | [6] 3.85%
